Source: PubChem BioAssay (Tox21)
Results filed as inconclusive are left out. Calls of active or inactive are those of the source. Unless noted, the call rests on the fitted dose curve.

Assays:
[1] = Nuclear factor erythroid 2-related factor 2/antioxidant responsive element (Nrf2/ARE) small molecule agonists: qHTS cell viability counter screen in human keratinocytes (AID 1919968; active means well fitted curve in the direction sought with a large enough effect in the repeat runs; an effect the other way counts as inactive or inconclusive; further: nearly all actives have a fitted effect of over 55% in size)
How it was run: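 Fluorescence read-out from CellTiter-Fluor after 1 h at 37 C. Wells held HaCaT-derived ARE-luciferase reporter cells (1,500/well) treated 23 h with DMSO-dissolved compounds. Run in the same wells as the luciferase agonist read.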

[2] = Nuclear factor erythroid 2-related factor 2/antioxidant responsive element (Nrf2/ARE) small molecule agonists: luciferase reporter gene qHTS assay in human keratinocytes (AID 1919969); further: nearly all actives have a fitted effect of over 35% in size
[3] = target: Gonadotropin-releasing hormone receptor (Homo sapiens) (UniProt P30968); test: Human gonadotropin-releasing hormone receptor (GnRHR) small molecule agonists, calcium flux assay in GnRHR-HEK293 cells (AID 1920063); further: nearly all actives have a fitted effect of over 35% in size
How it was run: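 Calcium-dye fluorescence, Ex/Em=480/540, recorded every 1 sec over 3 min after compound addition to GnRHR-HEK293 cells. Cells had been seeded 18 hours earlier and dye-loaded for 1 hour at 37 C. Fifteen concentrations, triplicates.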

[4] = target: KiSS-1 receptor (Homo sapiens) (UniProt Q969F8); test: Human kisspeptin (KISS1R) small molecule agonists, calcium flux assay in KISS1R-HEK293 cells (AID 1920064; active means well fitted curve in the direction sought with a large enough effect in the repeat runs; an effect the other way counts as inactive or inconclusive)
How it was run: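 Calcium flux read-out: kinetic fluorescence at Ex/Em=480/540, 1 s intervals over 3 min, after pin-tool compound addition to dye-loaded KISS1R-HEK293 cells. Fifteen concentrations, triplicates.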

[5] = G protein-coupled receptor (GPCR) small molecule agonists, calcium flux assay: HEK293 wild type cell line counter screen (AID 1920065)
How it was run: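 Agonist mode; 18 h seeding at 37 C, 1 h dye load at 37 C; compounds pinned from DMSO, ATP as positive control; kinetic fluorescence 480/540 nm, 3 min, 1 s reads; 15 concentrations, triplicate.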

[6] = p53 small molecule agonists, cell-based qHTS assay with human liver microsomes (AID 1963577)
How it was run: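 Fluorescence of the beta-lactamase reporter in p53RE-bla cells, detected with LiveBLAzer substrate (2 h, room temperature, dark), served as the read-out after 16 h compound exposure at 37 C with human liver microsomes and NADPH, each 0.5 mg/mL final.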

[7] = p53 small molecule agonists, cell-based qHTS assay with rat liver microsomes (AID 1963578)
How it was run: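 Cells carrying a p53 response element–beta-lactamase reporter were plated and rested 5 h, then dosed with compound in DMSO plus rat liver microsomes and NADPH, each at 0.5 mg/mL final. After 16 h at 37 C, LiveBLAzer substrate was added for 2 h.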

[8] = p53 small molecule agonists, cell-based qHTS assay with human liver microsomes: qHTS cell viability counter screen (AID 1963579); further: nearly all actives have a fitted effect of over 45% in size
How it was run: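 Cytotoxicity counter screen: p53RE-bla, 4,000 cells/well; 5 h settle, 37 C/5% CO2; cpd + HLM 0.5 mg/mL + NADPH 0.5 mg/mL (final); 16 h, 37 C; CellTiter-Glo, 30 min RT, luminescence.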

[9] = p53 small molecule agonists, cell-based qHTS assay with rat liver microsomes: qHTS cell viability counter screen (AID 1963580); further: nearly all actives have a fitted effect of over 45% in size
How it was run: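 Cytotoxicity counter screen: intracellular ATP measured by CellTiter-Glo luminescence in the same wells as the beta-lactamase reporter read, on HCT-116 p53RE-bla cells exposed 16 h at 37 C to compounds with rat liver microsomes and NADPH, each 0.5 mg/mL final.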

[10] = p53 small molecule agonists, cell-based qHTS assay: qHTS cell viability counter screen (AID 1963581); further: nearly all actives have a fitted effect of over 45% in size
How it was run: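 Cytotoxicity read-out: ATP-based luminescence (CellTiter-Glo, 30 min RT) measured in the same wells as the p53 reporter assay, HCT-116 p53RE-bla cells, 16 h compound exposure at 37 C.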

[11] = p53 small molecule agonists, cell-based qHTS assay (AID 1963582; active means well fitted activation curve with a large enough effect in the signal ratio in the repeat runs, not every such curve was filed as active; the % refers to the signal ratio)
How it was run: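 Fluorescence intensity read-out of a beta-lactamase reporter under a p53 response element. Cells were exposed to DMSO-dissolved compounds for 16 h at 37 C, then developed with FRET substrate for 2 h at RT.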

[12] = target: 5-hydroxytryptamine receptor 2A (Homo sapiens) (UniProt P28223); test: 5-hydroxytryptamine receptor 2A (HTR2A) small molecule antagonists, cell-based qHTS assay (AID 1963586); further: nearly all actives have a fitted effect of over 45% in size
How it was run: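 CHO cells stably expressing human HTR2A were plated for 18 h at 37 C, then loaded with calcium dye for 1 h. Compounds were preincubated 5 min at room temperature before DOI (4 nM solution) was added. Kinetic fluorescence was read for 3 min.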

[13] = target: 5-hydroxytryptamine receptor 2A (Homo sapiens) (UniProt P28223); test: 5-hydroxytryptamine receptor 2A (HTR2A) small molecule agonists, cell-based qHTS assay (AID 1963587); further: nearly all actives have a fitted effect of over 30% in size
How it was run: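 CHO cells stably expressing human HTR2A, plated 18 h, loaded with calcium dye 1 h at 37 C. Agonist mode: compounds added and intracellular calcium fluorescence recorded kinetically for 2 min at 1 sec intervals.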

[14] = target: Muscarinic acetylcholine receptor M1 (Homo sapiens) (UniProt P11229); test: Cholinergic receptor muscarinic 1 (CHRM1) small molecule antagonists, cell-based qHTS assay (AID 1963588); further: nearly all actives have a fitted effect of over 40% in size
How it was run: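 Compounds were tested at 15 concentrations in three independent runs. Dye-loaded CHRM1-CHO cells were exposed 5 min at room temperature before stimulation by acetylcholine added at 50nM. Intracellular calcium was read kinetically on FDSS for 3 min.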

[15] = target: Muscarinic acetylcholine receptor M1 (Homo sapiens) (UniProt P11229); test: Cholinergic receptor muscarinic 1 (CHRM1) small molecule agonists, cell-based qHTS assay (AID 1963589); further: nearly all actives have a fitted effect of over 35% in size
How it was run: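 Calcium flux read-out: kinetic fluorescence at 1 sec intervals after pin-tool compound addition to dye-loaded CHRM1-CHO cells (human M1). Agonist mode; 15 concentrations tested in triplicate independent runs.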

[16] = cAMP Responsive Elements (CRE) small molecule agonists, cell-based qHTS assay (AID 1963590)
How it was run: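 Beta-lactamase reporter readout: LiveBLAzer B/G FRET substrate, 2 h at room temperature, added after 3 h compound treatment of CRE-bla HEK 293T cells at 37 C/5% CO2.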

[17] = cAMP Responsive Elements (CRE) small molecule antagonists, cell-based qHTS assay (AID 1963591; active means well fitted inhibition curve with a large enough effect in the signal ratio in the repeat runs, not every such curve was filed as active; the % refers to the signal ratio)
How it was run: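 HEK293T CRE-bla; 18 h preincubation; compound pin-transfer; NKH477 0.25 uM final, 3 h, 37 C; LiveBLAzer FRET substrate 2 h RT.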

[18] = target: Beta-2 adrenergic receptor (Homo sapiens) (UniProt P07550); test: Adrenergic beta2 receptor (ADRB2) small molecule antagonists, cell-based qHTS assay (AID 1963592); further: series mostly up to about 92 µM; nearly all actives have a fitted effect of over 50% in size
How it was run: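 Assay format: CHO-ADRB2 cells, 18-20hr seeding at 37C/5% CO2, then compound plus 1nM isoproterenol agonist mix for 0.5hr RT. Homogeneous time-resolved fluorescence cAMP detection after 1hr, expressed as 665/615 nm ratio.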

[19] = target: D(2) dopamine receptor (Homo sapiens) (UniProt P14416); test: Dopamine D2 receptor (DRD2) small molecule agonists, cell-based qHTS assay (AID 1963594); further: nearly all actives have a fitted effect of over 35% in size
How it was run: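 HEK293 cells stably expressing human DRD2, pre-treated with PDE inhibitor Ro20-1724 (0.1 mM final) and compound 10 min at room temperature, then stimulated with NKH477 (200nM […]) for 30 min. cAMP read by HTRF (665/620 nm).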

[20] = target: D(2) dopamine receptor (Homo sapiens) (UniProt P14416); test: Dopamine D2 receptor (DRD2) small molecule antagonists, cell-based qHTS assay (AID 1963595; active means well fitted inhibition curve with a large enough effect in the signal ratio in the repeat runs, with a control signal flat; the % refers to the signal ratio)
How it was run: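 HEK293 cells stably expressing DRD2 were preincubated with 0.1 mM Ro20-1724, then with compound for 10 min at room temperature. Cells were stimulated with 200 nM NKH477 plus 12 nM quinpirole for 30 min, and cAMP was read by HTRF.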

Measured: Potency

Chain of D(2) dopamine receptor (Homo sapiens) (P14416 whole entry, looked up): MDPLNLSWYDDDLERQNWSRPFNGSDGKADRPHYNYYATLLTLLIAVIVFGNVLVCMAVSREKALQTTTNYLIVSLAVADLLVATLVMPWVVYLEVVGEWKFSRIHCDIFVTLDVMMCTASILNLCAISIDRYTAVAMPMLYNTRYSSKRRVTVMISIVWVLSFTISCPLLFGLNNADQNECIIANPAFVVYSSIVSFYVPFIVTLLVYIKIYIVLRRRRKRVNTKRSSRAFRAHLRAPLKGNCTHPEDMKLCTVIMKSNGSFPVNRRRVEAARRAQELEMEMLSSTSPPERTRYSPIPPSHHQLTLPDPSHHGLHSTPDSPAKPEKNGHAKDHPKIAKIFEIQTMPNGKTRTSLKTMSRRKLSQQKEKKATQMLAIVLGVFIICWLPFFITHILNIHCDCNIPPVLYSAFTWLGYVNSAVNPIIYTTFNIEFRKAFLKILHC
Chain of Muscarinic acetylcholine receptor M1 (Homo sapiens) (P11229 whole entry, looked up): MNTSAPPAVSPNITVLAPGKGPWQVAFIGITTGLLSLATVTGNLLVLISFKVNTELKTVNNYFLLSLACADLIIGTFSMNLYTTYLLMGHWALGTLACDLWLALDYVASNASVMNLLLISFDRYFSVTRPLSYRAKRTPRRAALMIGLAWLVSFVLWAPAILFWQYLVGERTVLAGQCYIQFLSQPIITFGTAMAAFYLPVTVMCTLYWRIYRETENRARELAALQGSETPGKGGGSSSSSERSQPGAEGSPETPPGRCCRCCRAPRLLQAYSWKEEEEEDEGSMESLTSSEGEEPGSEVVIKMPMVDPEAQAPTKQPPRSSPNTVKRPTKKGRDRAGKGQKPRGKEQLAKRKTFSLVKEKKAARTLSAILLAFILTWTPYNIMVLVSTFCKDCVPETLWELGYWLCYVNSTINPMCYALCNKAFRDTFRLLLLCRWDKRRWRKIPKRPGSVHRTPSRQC
Chain of 5-hydroxytryptamine receptor 2A (Homo sapiens) (P28223 whole entry, looked up): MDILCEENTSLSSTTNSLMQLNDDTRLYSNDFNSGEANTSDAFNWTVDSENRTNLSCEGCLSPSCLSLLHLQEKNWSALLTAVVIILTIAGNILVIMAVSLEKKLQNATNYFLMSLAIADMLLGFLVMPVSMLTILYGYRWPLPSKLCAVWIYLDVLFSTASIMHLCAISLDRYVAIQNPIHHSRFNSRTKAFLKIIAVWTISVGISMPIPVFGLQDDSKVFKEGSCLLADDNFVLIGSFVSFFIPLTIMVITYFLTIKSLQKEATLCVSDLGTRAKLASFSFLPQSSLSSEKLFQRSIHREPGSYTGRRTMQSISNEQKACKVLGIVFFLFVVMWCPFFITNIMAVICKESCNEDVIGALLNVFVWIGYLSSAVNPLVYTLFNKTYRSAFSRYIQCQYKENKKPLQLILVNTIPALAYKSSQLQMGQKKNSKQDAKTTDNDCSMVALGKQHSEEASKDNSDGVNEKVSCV
Chain of Beta-2 adrenergic receptor (Homo sapiens) (P07550 whole entry, looked up): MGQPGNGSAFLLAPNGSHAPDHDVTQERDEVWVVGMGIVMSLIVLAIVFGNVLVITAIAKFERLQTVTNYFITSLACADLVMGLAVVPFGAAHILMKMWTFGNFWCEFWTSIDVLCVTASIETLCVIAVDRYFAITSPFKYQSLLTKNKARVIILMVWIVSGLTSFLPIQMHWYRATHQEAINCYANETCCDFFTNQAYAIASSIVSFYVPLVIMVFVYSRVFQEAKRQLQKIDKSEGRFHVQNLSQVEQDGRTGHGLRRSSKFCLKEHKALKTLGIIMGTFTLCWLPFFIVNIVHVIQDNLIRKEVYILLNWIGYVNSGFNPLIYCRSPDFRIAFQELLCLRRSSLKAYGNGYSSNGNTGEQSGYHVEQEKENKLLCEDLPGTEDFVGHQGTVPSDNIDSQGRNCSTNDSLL
Chain of KiSS-1 receptor (Homo sapiens) (Q969F8 whole entry, looked up): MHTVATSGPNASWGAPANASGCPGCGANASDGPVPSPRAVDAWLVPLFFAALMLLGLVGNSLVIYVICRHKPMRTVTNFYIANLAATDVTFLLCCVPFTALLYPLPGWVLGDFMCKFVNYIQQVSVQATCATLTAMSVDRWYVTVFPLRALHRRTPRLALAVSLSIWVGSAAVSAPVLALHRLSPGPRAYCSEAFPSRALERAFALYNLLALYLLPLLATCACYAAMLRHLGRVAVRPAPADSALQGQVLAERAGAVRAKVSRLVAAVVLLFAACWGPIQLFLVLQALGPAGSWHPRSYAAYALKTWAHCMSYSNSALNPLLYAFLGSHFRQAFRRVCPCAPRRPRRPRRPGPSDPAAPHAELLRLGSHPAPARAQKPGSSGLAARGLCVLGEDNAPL
Chain of Gonadotropin-releasing hormone receptor (Homo sapiens) (P30968 whole entry, looked up): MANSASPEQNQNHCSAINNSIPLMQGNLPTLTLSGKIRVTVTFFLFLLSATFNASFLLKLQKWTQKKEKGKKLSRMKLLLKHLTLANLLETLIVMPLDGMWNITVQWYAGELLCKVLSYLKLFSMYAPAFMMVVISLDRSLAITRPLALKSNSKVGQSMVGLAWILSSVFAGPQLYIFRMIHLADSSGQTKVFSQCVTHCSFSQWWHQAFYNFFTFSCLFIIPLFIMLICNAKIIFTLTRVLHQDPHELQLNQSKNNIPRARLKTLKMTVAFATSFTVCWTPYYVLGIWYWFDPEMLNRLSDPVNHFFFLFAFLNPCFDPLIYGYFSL

C[n+]1ccn(Cc2ccccc2)c1
inactive: all assays above

COCC(O)CO (stereo unspecified)
not listed: [19]
inactive: all other assays above

CCCCCC(=O)CC
inactive: all assays above

CCOC(=O)c1cc(=O)c2c(OCC(COc3cccc4oc(C(=O)OCC)cc(=O)c34)OC(=O)[C@@H](N)CCCCN)cccc2o1
not listed: [19]
inactive: all other assays above

CC(C)(C)OC=O
not listed: [20]
inactive: all other assays above

N#Cc1cc(NC(=O)C(=O)O)c(Cl)c(NC(=O)C(=O)O)c1
not listed: [20]
inactive: all other assays above

CCC(C)CO (stereo unspecified)
inactive: all assays above
